Growth data for 14 compounds are collected here from PubChem BioAssay (NCI).

Holding throughout (test): NCI-60 one-dose screen, 48 h (100 = growth as untreated, 0 = no growth, -100 = all killed)
What all share (conditions): 10 µM unless noted

Assay [1] relates to NCI-H23 lung.
In assay [2] the test system is NCI-H322M lung.
For assay [3], the system named is HOP-62 NSCLC.
Assay [4] deals with NCI-H460 lung.
The test system of assay [5] is NCI-H522 lung.
Assay [6] relates to A549/ATCC NSCLC.
Assay [7] relates to 786-0 renal.
The test system of assay [8] is COLO 205 colon.
Assay [9] relates to DU-145 prostate.
In assay [10] the test system is K-562 leukemia.
The subject of assay [11] is MALME-3M melanoma.
The subject of assay [12] is MDA-MB-231 breast.
Assay [13] deals with RXF 393 renal.
Assay [14] has as its system SF-268 CNS.
The subject of assay [15] is SF-295 CNS.
In assay [16] the test system is SF-539 CNS.
The subject of assay [17] is UACC-257 melanoma.
The test system of assay [18] is M14 melanoma.
In assay [19] the test system is HOP-92 NSCLC.
Assay [20] concerns NCI-H226 lung.

The panel holds about 83,000 compounds, 20% with a hit somewhere; the sample as a whole holds those more often.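 Results are percent growth after 48 hours of single-concentration exposure. 100 means growth as in untreated cells, lower positive values show inhibition; negative values down to -100 show cell death.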 A number with no mark means an inactive call. The source made the active and inactive calls. How the source made its calls: active means growth percent below 10; inactive means the rest.

Consider `COc1ccc(-c2cc(-c3ccc(Cl)cc3)c(C#N)c(=O)n2CCCCC(=O)NO)cc1`, for which the growth in assay [1] was 84.9%; in assay [2], 77.3%; in assay [3] it was 66.5%; in assay [4], 99.1%; in [5], 58.8%; in [6], 82.7%. The growth in [7] is 80.2%; in assay [8], 86.3%; in assay [9], 78.2%; in assay [10] it was 61.8%; in [11], 73.3%; in assay [12], 52.1%. For the same compound, the growth in assay [13] is 37.3%; in [14] it was 85.2%; in assay [15], 90.2%; in assay [16] it was 82.5%; in assay [17], 80%; in [18], 72.6%.

Take `CC(=O)CC(=O)c1ccccc1.[Cu+2]`: the growth in assay [1] was 97.1%; in assay [2], 105%; in assay [3] it was 119%; in assay [4], 110%; in assay [5], 97.5%; in assay [6] it was 104%. For the same compound, the growth in assay [7] is 107%; in [8], 116%; in [9], 98.4%; in [10] it was 99%; in [11] it was 95.2%; in assay [12], 96.5%. Also, the growth in assay [13] is 125%; in assay [14], 118%; in assay [15], 105%; in assay [16], 105%; in [17] it was 102%; in assay [18], 107%.

Turning to `COc1cc2c(c(OC)c1OC)CCC(c1cccc(NC(=O)c3cccc(Cl)c3)c1)O2` (configuration not stated), the growth in assay [1] was 92.7%; in [2], 90.3%; in assay [3] it was 92.8%; in assay [4], 96.9%; in assay [19], 83.1%; in [5], 62.1%. Besides, the growth in [6] is 85%; in assay [7] it was 96.7%; in assay [8], 94.2%; in [9], 102%; in assay [10], 72%; in assay [11] it was 86.6%. Besides, the growth in assay [12] is 88%; in assay [13], 96%; in assay [14], 90.6%; in assay [15], 74.4%; in assay [16] it was 103%; in assay [17], 94.2%. In [18], the growth was 86.6%.

Consider `Cc1[nH]c(C(=O)Nc2ccc(C(N)=O)cc2OC(C)C)c(Cl)c1Cl`, for which the growth in assay [1] is 97.6%; in [20] it was 107%; in [2], 100%; in assay [3] it was 92.7%; in assay [4] it was 85.1%; in [5] it was 91.7%. Also, the growth in assay [6] is 100%; in assay [7], 102%; in assay [9], 101%; in assay [10], 79.9%; in [11] it was 101%; in [12], 91.4%. Also, the growth in assay [13] is 133%; in assay [14], 97.5%; in assay [15] it was 104%; in assay [16] it was 92.8%; in assay [17], 106%; in [18], 108%.

As for `C=CCNc1ccc2c3c(cccc13)C(=O)N(CC=C)C2=O`, the growth is 96% in assay [1]; 102% in assay [2]; 108% in assay [3]; 99.9% in [4]; 49.6% in assay [19]; 99.4% in assay [5]. For the same compound, the growth in assay [6] was 103%; in [7], 101%; in assay [8] it was 110%; in assay [9] it was 102%; in assay [10], 96.7%; in assay [11], 111%. The growth is 88.9% in [12]; 99.7% in assay [13]; 96.2% in assay [14]; 106% in assay [15]; 93.7% in [16]; 114% in [17]. Moreover, in [18], the growth was 108%.

Regarding `CCN1C(=O)N(CC)C2C1NC(=S)N2/N=C/C=C/c1cccs1` (configuration not stated), the growth is 42.6% in assay [1]; 50.9% in assay [2]; 51.1% in assay [3]; 7.03% (active) in assay [4]; 88.8% in assay [19]; -5.25% (active) in assay [5]. Further, the growth in assay [6] is 24.9%; in assay [7], 43.1%; in [8] it was 18.3%; in [9], 23%; in [10], 11.2%; in [11], 45.5%. Also, the growth in assay [12] was 26.6%; in assay [13], -5.1% (active); in [14] it was 66.2%; in assay [15], 16.2%; in assay [16], -16% (active); in assay [17] it was 63.1%. The growth in assay [18] was 12.3%.

Regarding `O=c1ccc2c(ccc3ncccc32)o1`, the growth was 106% in assay [1]; 104% in assay [20]; 101% in [2]; 109% in assay [3]; 113% in assay [4]; 96% in assay [5]. The growth in [6] was 98.2%; in assay [7] it was 110%; in assay [9] it was 117%; in assay [10], 113%; in assay [11], 121%; in [12] it was 120%. Further, the growth in assay [13] was 95%; in assay [14] it was 113%; in assay [15] it was 90.4%; in [16] it was 106%; in [17] it was 110%; in assay [18] it was 128%.

With `CN(C)CCOc1nc2c3cc([N+](=O)[O-])ccc3nn2c2ccccc12`, the growth was 36.7% in assay [1]; 59.6% in assay [2]; 30.2% in assay [3]; 4.99% (active) in [4]; 57.3% in assay [19]; 46.2% in [5]. In addition, the growth in [6] was 12.7%; in [7], 22.7%; in assay [8], 33.9%; in assay [9] it was 32.2%; in assay [10] it was 26.3%; in assay [11], 52.4%. For the same compound, the growth in [12] was 66.4%; in [13], 24.3%; in assay [14], 56.6%; in assay [15], 9.28% (active); in assay [16], 51.6%; in [17], 78.9%. The growth in [18] was 47.3%.

In the case of `CN1CCN(c2ccc(Nc3ncc4[nH]c(=O)n(Cc5ccccc5N)c4n3)cc2)CC1`, the growth was 97.5% in [1]; 100% in assay [2]; 77.8% in assay [3]; 102% in assay [4]; 85.5% in [19]; 77.1% in assay [5]. The growth was 97.5% in assay [6]; 84.1% in assay [7]; 107% in assay [8]; 103% in assay [9]; 69.8% in [10]; 83.9% in assay [11]. In addition, the growth in [12] is 83.8%; in assay [13], 83.8%; in [14], 72.8%; in [15], 98.2%; in assay [16], 80.9%; in [17] it was 112%. The growth in assay [18] is 95.9%.

In the case of `NC(=N\N=C/c1ccc(Cl)cc1Cl)/C(N)=N\N=C/c1ccc(Cl)cc1Cl`, the growth is 87.1% in assay [1]; 41% in assay [2]; 83% in assay [3]; 20.7% in [4]; 43.8% in assay [19]; 79.8% in assay [5]. Also, the growth was 62.5% in [6]; 3.29% (active) in assay [7]; 71.6% in [8]; 90.6% in [9]; 80.6% in assay [10]; 88.3% in assay [11]. Also, the growth in [12] is 71.1%; in assay [13] it was 83.6%; in assay [14], 89.7%; in assay [15] it was 60%; in assay [16], 43.5%; in assay [17], 118%. Besides, in assay [18], the growth was 105%.

Consider `O=C1C2C(c3cccs3)C=C(c3ccc(Cl)cc3)N2C(=S)N1c1ccccc1` (configuration not stated), for which the growth is 94.2% in assay [1]; 102% in [2]; 101% in assay [3]; 108% in assay [4]; 97.2% in assay [19]; 98.6% in assay [5]. Moreover, the growth in assay [6] is 101%; in [7] it was 102%; in [8], 119%; in assay [9], 110%; in assay [10], 101%; in assay [11], 115%. In addition, the growth in assay [12] was 86.3%; in assay [13], 102%; in assay [14], 96.7%; in assay [15], 104%; in [16], 93%; in [17], 105%. Further, in [18], the growth is 101%.

With `CO[C@H]1/C=C/O[C@@]2(C)Oc3c(C)c(O)c4c(O)c(c5c(nc6cc(C)ccn65)c4c3C2=O)NC(=O)/C(C)=C\C=C\[C@H](C)[C@H](O)[C@@H](C)C(O)[C@@H](C)[C@H](OC(C)=O)[C@@H]1C` (some centres not stated), the growth is 99.6% in assay [1]; 97.4% in assay [2]; 3.22% (active) in [3]; 114% in [4]; 98.7% in assay [19]; 91.1% in assay [5]. Besides, the growth in assay [6] is 104%; in assay [7], 95.3%; in [8] it was 0.546% (active); in [9], 114%; in assay [10], 95.3%; in assay [11], 93.4%. Moreover, the growth in [12] is 104%; in assay [13] it was 111%; in [14] it was 102%; in assay [15], 102%; in [16], 105%; in assay [17], 106%. The growth in [18] was 94.4%.

With `C=C(C)Cn1c(SCC(=O)c2cccs2)nc2sc3c(c2c1=O)CCCC3`, the growth is 72.8% in assay [1]; 67.9% in assay [2]; 73.5% in [3]; 8.41% (active) in [4]; 92.4% in assay [19]; 58.1% in [5]. Besides, the growth in [6] is 41.1%; in assay [7], 52.6%; in [8] it was 43.6%; in assay [9], 50.9%; in assay [10] it was 41%; in assay [11] it was 71.5%. Further, the growth in [12] was 65.5%; in assay [13], 52.2%; in assay [14], 42.2%; in assay [15] it was 42.2%; in assay [16], 39.3%; in assay [17], 81.5%. In addition, the growth in assay [18] was 77.6%.

Regarding `COC1CC(O)C2=C(CC3C(/C(C)=C\CC=C(C)C)CCC3(C)O2)C1=O` (configuration not stated), the growth in assay [1] is 97.9%; in assay [2], 101%; in assay [3], 105%; in [4], 104%; in [19] it was 97.5%; in assay [5], 90.1%. Besides, the growth was 95.2% in [6]; 103% in [7]; 119% in assay [8]; 101% in assay [9]; 96.7% in assay [10]; 102% in [11]. In addition, the growth in assay [12] is 115%; in assay [13], 110%; in [14], 91.1%; in assay [15], 107%; in [16], 109%; in assay [17], 95.2%. The growth in [18] is 106%.
